Only some compounds are listed: those with a hit (about 1.9% of all), similar ones and a draw of the others.
MCL1-BIM inh: MCL1-BIM-BH3 interaction inhibition (human); actives 0.68% (n = 320,000); GST-MCL1 / FITC-Bim-BH3 fluorescence polarization; inhibition, % at 10.9 µM;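 active = inhibition above the mean inhibition of all tested compounds plus 3 SD, set per campaign, cut at about 40% in these data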;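 note: higher means more loss of mP so more displacement of Bim peptide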
CR mimetic SO: lowers age-related superoxide in aged yeast cells; actives 0.18% (n = 330,000); AID 2690; superoxide response (% of plate mean), % at 10 µM; S. cerevisiae aged cells, superoxide DHE fluorescence; active compounds read low;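 active = superoxide response under a set limit, about three screen SD below normal, cut at about 65% in these data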;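 note: yeast aged for seven days with compound at 30 °C before DHE staining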
GLD-1 TGE inh: GLD-1-TGE RNA interaction inhibition (C. elegans) | actives 0.44% (n = 320,000) | AID 2280 | Q17339 | purified GLD-1 + fluorescein TGE RNA, fluorescence polarization | inhibition, % at 5.96 µM;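 active = percent inhibition above a per-plate cutoff, the plate mean of test compounds plus 3 SD, cut at about 30% in these data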
MEX-5 binding: C. elegans MEX-5 TCR-2 RNA binding activity. AID 1832. MEX-5/FITC-TCR2 RNA binding, fluorescence polarization; active compounds read low. actives 0.38% (n = 300,000). activity score (negative = inhibition of binding), % at 10 µM. Q9XUB2;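 active = inhibition past about -25% in most replicates, and total fluorescence under double the plate's negative control median, limit read from the data; inconclusive = replicates evenly split on the limit, or fluorescence at least double controls; inactive = too little inhibition in most replicates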
Target sequence (Q9XUB2 whole entry, looked up): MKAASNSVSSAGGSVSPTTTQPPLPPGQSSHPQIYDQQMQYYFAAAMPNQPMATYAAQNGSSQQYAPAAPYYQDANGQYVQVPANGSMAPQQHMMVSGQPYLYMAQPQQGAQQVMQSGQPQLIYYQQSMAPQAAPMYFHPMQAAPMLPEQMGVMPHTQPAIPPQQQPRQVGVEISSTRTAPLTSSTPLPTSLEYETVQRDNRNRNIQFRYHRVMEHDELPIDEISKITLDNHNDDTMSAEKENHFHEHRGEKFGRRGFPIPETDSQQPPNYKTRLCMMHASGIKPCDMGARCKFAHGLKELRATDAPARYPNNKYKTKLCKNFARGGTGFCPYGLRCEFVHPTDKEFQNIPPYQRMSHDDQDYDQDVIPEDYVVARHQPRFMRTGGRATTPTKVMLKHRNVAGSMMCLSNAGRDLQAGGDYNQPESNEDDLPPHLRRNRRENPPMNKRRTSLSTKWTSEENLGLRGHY
Bcl-xL primary: inhibitors of human Bcl-xL. Q07817. GST-Bcl-xL / FITC-Bim BH3 peptide fluorescence polarization. inhibition, % at 10.9 µM. actives 0.7% (n = 320,000). AID 2129;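 active = inhibition above the mean of all tested compounds plus 3 SD, cutoff set per campaign, cut at about 30% in these data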;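 note: inhibitors lower millipolarization by displacing the labeled peptide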
Target sequence (Q07817 whole entry, looked up): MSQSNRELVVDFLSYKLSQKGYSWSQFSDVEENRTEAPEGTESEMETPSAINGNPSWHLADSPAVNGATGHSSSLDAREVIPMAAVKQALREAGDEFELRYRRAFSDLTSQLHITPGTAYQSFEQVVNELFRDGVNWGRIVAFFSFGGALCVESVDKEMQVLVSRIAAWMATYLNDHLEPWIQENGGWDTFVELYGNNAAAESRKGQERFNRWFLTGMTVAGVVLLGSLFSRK
LANA-H2A inh: blocks KSHV LANA binding to histone H2A/H2B. actives 0.6% (n = 320,000). Q9QR71. inhibition, % (test concentration not listed). cell-free LANA-H2A/H2B peptide, fluorescence polarization. AID 2629; in the data active = inhibition mostly above about 10%, no sharp cut-off; inactive = mostly below about 6.7%
Bcl-xL conf: Bcl-xL (human) inhibition, MCL1 counter-screen confirmation. GST-Bcl-xL / FITC-Bim BH3 peptide FP binding. actives 54% (n = 1,700). inhibition, % at 10.9 µM. shares compounds with MCL1-BIM inh;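 active = inhibition above a cutoff equal to the mean inhibition of all tested compounds plus 3 SD, cut at about 30% in these data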
MCL1 BIM confirm: confirmation of human MCL1 and BIM-BH3 interaction inhibitors; GST-MCL1 / FITC-Bim-BH3 fluorescence polarization; actives 61% (n = 1,700); shares compounds with MCL1-BIM inh; inhibition, % at 10.9 µM;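 active = inhibition above the average of all tested compounds plus 3 SD, cut at about 40% in these data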
Each line names hits and unclear results; the compound was inactive in the other large screens (follow-up assays come after a bar, where shown).

Oc1cccc(C=NCc2ccccc2)c1O	MCL1-BIM inh 64 | Bcl-xL conf 32 | MCL1 BIM confirm 65
COC(=O)c1cc(NC(=O)Cc2cccs2)cc(C(=O)OC)c1	MCL1-BIM inh 44.5 | Bcl-xL conf inactive | MCL1 BIM confirm inactive
O=C(O)c1cc(-c2ccc(/C=C3\NC(=O)N(c4ccc(Cl)cc4)C3=O)o2)ccc1Cl	MCL1-BIM inh 72, MEX-5 binding inconclusive | Bcl-xL conf 32 | MCL1 BIM confirm 55
COc1ccc(CC(=O)NNC(=O)COc2ccc(C)cc2)cc1S(=O)(=O)N1CCOCC1	none
CC(=O)NN1C(=O)/C(=C/c2ccc(Br)o2)SC1=S	MCL1-BIM inh 45.2 | Bcl-xL conf inactive | MCL1 BIM confirm inactive
COc1ccc(Oc2nc3c(C)cccn3c(=O)c2/C=C(\C#N)C(N)=O)cc1	none
Oc1ccc(/C=N/Nc2ccnc3cc(Cl)ccc23)c(O)c1O	MCL1-BIM inh 53.5 | Bcl-xL conf 32.5 | MCL1 BIM confirm inactive
CCCCn1nc(C(=O)N(C)C2CCCCC2)c2ccccc2c1=O	none (no result: MEX-5 binding)
COc1ccc(NC(=O)CCCN2C(=O)C3CC=CCC3C2=O)cc1 (stereo unspecified)	none
Oc1cccc(C=Nc2cccc3ccccc23)c1O	MCL1-BIM inh 66, Bcl-xL primary 38 | Bcl-xL conf 31 | MCL1 BIM confirm 52
CSCC[C@H](NC(=O)c1ccc(OCC2CCCO2)cc1)c1nc2ccccc2[nH]1 (stereo partly specified)	none (no result: MCL1-BIM inh, MEX-5 binding, Bcl-xL primary)
COc1ccc(Br)cc1/C=c1\sc2nc(-c3ccco3)nn2c1=O	MCL1-BIM inh 80, Bcl-xL primary 40 | Bcl-xL conf inactive | MCL1 BIM confirm 50
COc1ccc(N2CCN(C(=O)c3ccc(Cl)c(S(=O)(=O)N4CCCC4)c3)CC2)cc1	none
Cc1nnc(NC(=O)CSc2nc3c(c(=O)n2CCc2ccccc2)SC(C)C3)s1 (stereo unspecified)	none
Cc1ccc(/C=c2\sc3nc(-c4ccco4)nn3c2=O)o1	MCL1-BIM inh 58 | Bcl-xL conf 45 | MCL1 BIM confirm 72
COc1cc(Cl)c(C)cc1NC(=O)CSc1sc2c(O)cc(=O)[nH]c2c1C#N	MCL1-BIM inh 42.7 | Bcl-xL conf inactive | MCL1 BIM confirm inactive
O=C(COc1cccc(Cl)c1)Nc1ccccc1N1CCCCC1	none (no result: LANA-H2A inh)
Cc1cc(C(=O)O)ccc1-n1c(C)ccc1C	MCL1-BIM inh 97.9, MEX-5 binding -88.0, Bcl-xL primary 46.5 | Bcl-xL conf 89.4 | MCL1 BIM confirm 140.7
CN(C)CCn1nnnc1SCC1=C(C(=O)O)N2C(=O)[C@@H](NC(=O)Cc3csc(N)n3)[C@H]2SC1	MCL1-BIM inh 51, Bcl-xL primary 37 (no result: MEX-5 binding) | Bcl-xL conf inactive | MCL1 BIM confirm inactive
COc1ccc(/C=N/NC(=O)COc2cccc3ccccc23)c(C(=O)O)c1OC	MCL1-BIM inh 53.7 | Bcl-xL conf inactive | MCL1 BIM confirm inactive
Cc1ccc(NC(=S)Nc2ccc3nc(-c4ccccn4)c(-c4ccccn4)nc3c2)cc1C	MCL1-BIM inh 151, GLD-1 TGE inh 103, Bcl-xL primary 122 (no result: MEX-5 binding) | Bcl-xL conf 61 | MCL1 BIM confirm 62
Cc1c(Br)c(=O)oc2c(Br)c(O)ccc12	none
CN1C2CCC1CC(OC(=O)C(CO)c1ccccc1)C2 (stereo unspecified)	none (no result: MEX-5 binding)
CC(CS(=O)(=O)c1cccc2cccnc12)N1CCCCC1 (stereo unspecified)	MCL1-BIM inh 65.0, GLD-1 TGE inh 39.6, Bcl-xL primary 61.6 | Bcl-xL conf 33.5 | MCL1 BIM confirm 42.3
N#Cc1c(SCC(=O)Nc2nncs2)sc2c(O)cc(=O)[nH]c12	MCL1-BIM inh 69.9, Bcl-xL primary 34.3 | Bcl-xL conf inactive | MCL1 BIM confirm 53.4
Cc1ccc(Cn2c(=O)cc(C(=O)O)c3ccccc32)cc1	none
O=C1NC(=O)[C@@H]2C3c4ccccc4C=CN3[C@H](C(=O)c3cccs3)[C@H]12 (stereo partly specified)	MCL1-BIM inh 124.3, GLD-1 TGE inh 101.5, MEX-5 binding -53.2, Bcl-xL primary 122.6 | Bcl-xL conf 61.2 | MCL1 BIM confirm 87.3
COCCn1c(SCC(=O)Nc2c(C)n(C)n(-c3ccccc3)c2=O)nnc1-c1ccncc1	none (no result: MEX-5 binding)
O=C(O)c1ccc(N=Nc2c(O)ccc3ncccc23)cc1	MCL1-BIM inh 50.6 | Bcl-xL conf 40.4 | MCL1 BIM confirm 58.9
COc1ccc(Cc2nnc(NC(=O)Cc3cccs3)s2)cc1OC	MCL1-BIM inh 73.4 | Bcl-xL conf inactive | MCL1 BIM confirm 79.6
O=C(c1cc(COc2ccc(F)cc2Cl)on1)N1CCN(c2cnccn2)CC1	none
Cc1ccc(/C=c2\sc3nc(-c4ccccc4Br)nn3c2=O)o1	none
CCCCN(C(=O)c1cccc(-n2cccc2)c1)c1c(N)n(CCC)c(=O)[nH]c1=O	MCL1-BIM inh 55 | Bcl-xL conf inactive | MCL1 BIM confirm 51
O=C(Cc1cccs1)Nc1nnc(Cc2ccccc2)s1	MCL1-BIM inh 53.8 | Bcl-xL conf inactive | MCL1 BIM confirm 43.6
CCC(C)[C@H](NC(=O)[C@H](Cc1ccccc1)n1c(=O)[nH]c2ccccc2c1=O)C(=O)NCC1CCC(C(=O)O)CC1 (stereo partly specified)	none
CCn1nnnc1SCC(=O)N1c2ccccc2NC(=O)CC1C (stereo unspecified)	none (no result: MEX-5 binding)
CC(C)(CNC(=O)Cc1ccc(NS(=O)(=O)c2cccc(C(F)(F)F)c2)cc1)N1CCOCC1	none
Cc1ccc(S(=O)(=O)CCC(=O)OCC(=O)Nc2cc(C)on2)cc1	MCL1-BIM inh active, GLD-1 TGE inh 183.2, Bcl-xL primary active | Bcl-xL conf inactive | MCL1 BIM confirm inactive
O=C(O)C1Nc2c(C(=O)N3CCOCC3)cccc2C2C=CCC12 (stereo unspecified)	MCL1-BIM inh 67.7, MEX-5 binding -56.5, Bcl-xL primary 50.2 | Bcl-xL conf 42.2 | MCL1 BIM confirm 71.5
O=C(Nc1cc(S(=O)(=O)N2CCOCC2)ccc1Cl)c1ccncc1	none (no result: MCL1-BIM inh, MEX-5 binding, Bcl-xL primary)

Screens (PubChem)
